Hits are enriched below; roughly 13% of the tested compounds scored in any of these assays.
USP17 block – inhibitors of human USP17 deubiquitinase; inhibition, % at 50 µM; AID 1645855; A8MUK1; purified USP17, Ub-rhodamine cleavage fluorescence, 3 h; 6.5% of 47,000 active
USP8 block – human USP8 deubiquitinase inhibition; P40818; purified USP8, Ub-rhodamine cleavage fluorescence, 30 min; inhibition, % at 20 µM; 4.2% of 47,000 active; AID 1645853
USP28 inh – inhibitors of human USP28 deubiquitinase | Q96RU2 | purified USP28, Ub-rhodamine cleavage fluorescence, 30 min | inhibition, % at 25 µM | 3% of 47,000 active
USP30 block – human USP30 deubiquitinase inhibition. purified USP30, Ub-rhodamine cleavage fluorescence. inhibition, % at 25 µM. 5.3% of 47,000 active
Target sequence (Q70CQ3 whole entry, looked up): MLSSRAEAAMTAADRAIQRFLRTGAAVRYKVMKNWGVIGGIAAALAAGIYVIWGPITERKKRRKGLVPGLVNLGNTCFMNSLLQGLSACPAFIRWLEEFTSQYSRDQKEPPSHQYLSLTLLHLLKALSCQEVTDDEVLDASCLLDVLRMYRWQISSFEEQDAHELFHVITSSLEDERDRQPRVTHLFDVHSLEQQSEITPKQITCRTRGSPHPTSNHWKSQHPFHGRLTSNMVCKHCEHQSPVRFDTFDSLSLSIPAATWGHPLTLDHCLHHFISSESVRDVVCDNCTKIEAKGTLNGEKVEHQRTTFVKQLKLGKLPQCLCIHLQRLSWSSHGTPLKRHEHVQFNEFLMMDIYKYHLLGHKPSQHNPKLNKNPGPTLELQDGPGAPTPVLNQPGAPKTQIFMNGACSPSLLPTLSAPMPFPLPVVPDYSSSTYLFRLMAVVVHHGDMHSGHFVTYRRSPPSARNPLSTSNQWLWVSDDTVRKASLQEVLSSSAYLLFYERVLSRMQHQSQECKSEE
Starred values were filed as active, the others as inactive; · = no result shown. No stated cut-off is given here; in the data, active means inhibition above about 30%; inactive means the rest.

SMILES	USP17 block	USP8 block	USP28 inh	USP30 block
COc1ccccc1NC(=O)C1=C(C)Nc2nc(-c3ccc(N(C)C)cc3)nn2C1c1ccncc1 (configuration not stated)	40*	7	3	30*
COc1cc(CC(=O)Nc2ccccc2N2CCOCC2)cc(OC)c1OC	6	5	1	8
COC(=O)c1cc2c(ccn2-c2ccc(F)cc2)n1CC(=O)N(C1CCCCC1)C1CCCCC1	-12	17	-12	-17
Cc1ccc(N(C(=O)CCCC(=O)Nc2ccccn2)C(C(=O)NC2CCCC2)c2ccc(F)cc2)cc1C (configuration not stated)	37*	15	24	38*
Brc1c(-c2ccc3c(c2)OCO3)nc2ncccn12	-4	0	-2	-15
Cn1c2c(c(=O)n(C)c1=O)CN(C1CCCC1)CN2	-17	-136	-5	-5
CCCn1c(C(=O)Nc2cccc(NC(C)=O)c2)cc2c(=O)n(C)c(=O)n(C)c21	-39	-5	-4	-8
CCn1c(=O)n(CC(=O)c2ccc(F)cc2F)c2c(C(N)=O)nc(-c3ccco3)nc21	26	48*	0	-84
COC1C(O)=C2C(=O)O/C(C)=C/C=C/C=C/C=C/CC(c3ccccc3)NC(=O)/C=C/C=C/C=C\C=C\C2(C)C1O (configuration not stated)	43*	-47	31*	-51
Cc1cc(C)nc(-n2nc(C)cc2NC(=O)c2ccc3c(c2)OCO3)n1	-5	-27	-5	-7
Cc1ccc(CNC(=O)[C@H](C)N2C(=O)N3CCc4c([nH]c5ccccc45)[C@@]3(C)C2=O)cc1	-15	-16	-20	-4
COc1ccc(C2CC(c3ccc(Cl)cc3)N(C(=O)C(C)(C)C)c3ncnn32)cc1 (configuration not stated)	10	-5	-3	3
Cc1ccccc1NC(=O)COc1ccccc1-c1noc(COc2ccccc2F)n1	-14	4	-14	-65
CC1(C)CC2CC(C)(CN2Cc2c(O)ccc3ccccc23)C1 (configuration not stated)	57*	87*	1	-24
CC(=O)Nc1sc2c(c1C(c1cccc(Cl)c1)N1CCN(CCO)CC1)CCCC2 (configuration not stated)	3	11	3	-6
Cc1ccc(C2c3c(-c4ccccc4O)n[nH]c3C(=O)N2Cc2ccco2)cc1 (configuration not stated)	44*	58*	65*	46*
CN1C(=O)C2(CCN(C(=O)Nc3ccccc3F)C2)c2ccccc21 (configuration not stated)	3	0	-1	-6
COc1ccc(C)cc1NCC(=O)Nc1ncc(Cl)c(C)c1Cl	24	36*	-2	-82
CC(C)=CCC/C(C)=C/Cc1c(O)cc2c(c1O)C(=O)OC2	63*	57*	74*	14
CCn1nccc1C1CCCN1C(=O)Nc1ccc(OC)c(OC)c1 (configuration not stated)	-2	7	-8	3
CCOC(=O)c1ccc(NC(=O)c2ccc(S(=O)(=O)N3CCc4ccccc4C3)cc2)cc1	33*	10	9	50*
COc1ccc(C(C(=O)NC2CCCCC2)N(C(=O)CCCC(=O)Nc2ccccn2)c2ccccc2C)cc1 (configuration not stated)	56*	-1	6	11
CC(C)(C)c1ccc(C(=O)OCC(=O)Nc2ccc3c(c2)OCO3)cc1	-7	12	18	-2
CCc1ccc(NC(=O)c2sc3ncnc(N4CCN(C)CC4)c3c2C)cc1	-11	-7	35*	-4
O=C(N[C@H]1[C@H](O)[C@H](O)C[C@@H]1c1ccncc1)c1cnccn1	-26	0	-17	-37
SMILES	USP17 block	USP8 block	USP28 inh	USP30 block
O=C(c1cscn1)N1CCC2(CC1)CC1(CO2)Nc2ccccc2-n2cccc21 (configuration not stated)	71*	94*	-5	-68
COc1ccc(-c2nc3n(n2)C(CC(=O)Nc2cccc4ccccc24)C(=O)N3)cc1 (configuration not stated)	25	51*	27	52*
O=C1c2cccc(OCc3ccc(Cl)cc3)c2CCN1Cc1cccnc1	18	0	23	32*
Cc1[nH]n2c(=O)cc(Cc3ccccc3)nc2c1-c1ccccc1	-9	-109	-12	14
COc1cc(NC(=O)c2cc(-c3ccncc3)n(-c3ccccc3)n2)cc(OC)c1	4	14	40*	11
O=C(NC1=CC(=O)[C@]2(CO)O[C@@H]2[C@H]1O)c1ccccc1O	7	6	9	-99
COc1ccccc1CNC(=O)CCCCn1c(=O)c2ccccc2n(Cc2cc(=O)n3c(C)cccc3n2)c1=O	-32	45*	-25	-93
Cc1c(C(=O)Nc2ccc(-c3nnc4n3CCCCC4)cc2)oc2c1ccc1ccccc12	-3	4	68*	-12
CCOc1ccc(CCNC(=O)c2cc(Nc3ccccc3C)nc3ccccc23)cc1OCC	58*	7	41*	56*
CC(NC(=O)c1ccccc1)c1nc2ccccc2n1CC(=O)Nc1ccc(OC(F)(F)F)cc1 (configuration not stated)	12	33*	7	19
